Measurements taken from PubChem BioAssay AID1347131 (National Center for Advancing Translational Sciences (NCATS), 2019).
Hit rate of the full screen: of about 410,000 compounds, about 2,000 (0.49%) were called active. Inconclusive results (about 8%) are left out. Calls follow the shape of the full dose curve; tested in HEK293 reporter line. This excerpt belongs to a sample that is enriched for actives.

test: qHTS Assay for Foot and Mouth Disease Virus Antivirals: Primary Screen against the MLPCN compound library; conditions: FMDV antiviral cell-based qHTS; series mostly up to 57.9 µM; activity, negative = inhibition: at the top concentration; also: nearly all actives have a fitted effect of over 55% in size
Potency is read from the fitted curve at half-maximal effect.

SMILES | activity, negative = inhibition | Potency
CC(C)C[C@H]1CN=C(N(C)C)N1CCCCc1ccccc1 | -30.1% (inactive) | –
CCCCCc1nnc(NC(=O)c2cccc(S(=O)(=O)N3CCOCC3)c2)s1 | -35.2% (inactive) | –
COc1ccccc1CN1C(=O)c2cccc3cccc(c23)C1=O | -31% (inactive) | –
Cc1cc(C)cc(NC(=O)c2ccc3c(c2)nnn3C2CCCC2)c1 | -30% (inactive) | –
Cc1ccc2c(c1)-c1c(cnn1CC(=O)N(Cc1ccco1)C1CCCCC1)CO2 | -31.6% (inactive) | –
COc1cccc2cc(C(=O)NCc3ccc(Cl)cc3)c(=N)oc12 | -64.3% (inactive) | –
CCOC(=O)Cc1csc(NC(=O)COc2ccc(OC)cc2)n1 | -34.6% (inactive) | –
Cc1cc(C)n2c(Nc3c(C)cccc3C)c(-c3ccccn3)nc2n1 | -37.5% (inactive) | –
COc1ccc(CN2CCNC(=O)C2CC(=O)NC2CCCC2)c(OC)c1 (centres undefined) | -15.3% (inactive) | –
CCOc1ccc2nc(NC(=O)c3ccccn3)sc2c1 | – | 12.6 µM (active)
Cc1ccc(S(=O)(=O)Nc2nc(C)c(C)s2)cc1 | 101% (inactive) | –
CC(C)Oc1ccc(C(=O)Nc2nc3c(s2)CC(C(C)(C)C)CC3)cc1 (centres undefined) | -30.1% (inactive) | –
Cc1nn2c(-c3cccc(NC(=O)CSc4nc5ccccc5o4)c3)nnc2c2ccccc12 | -33% (inactive) | –
Cc1ccc(Nc2nc(N)nc(CN3CCN(c4ccccc4F)CC3)n2)cc1 | -33% (inactive) | –
COc1ccc(OCC(=O)Nc2nccs2)cc1 | – | 15.8 µM (active)
CCc1cccc(C)c1NC(=O)c1cc2ccccc2o1 | -43% (inactive) | –
C=CCn1c(SCC(=O)Nc2nc3ccccc3s2)nnc1-c1ccccc1O | – | 25.1 µM (active)
COc1ccc(CNC(=O)Cn2c(=O)nc(-c3ccccc3)c3ccccc32)cc1OC | – | 20 µM (active)
O=C(COc1ccc2c3c(c(=O)oc2c1)CCC3)N1CCN(c2ccc(F)cc2)CC1 | -35.2% (inactive) | –
CCOc1cc(/C=C2\C(=O)N(c3ccc(C(N)=O)cc3)N=C2C)ccc1OC(=O)c1cccs1 | -38% (inactive) | –
COc1cc(OC)cc(C(=O)Nc2ccc3c(c2)CCCN3C(=O)c2cccs2)c1 | -30.8% (inactive) | –
O=C(/C=C\Nc1ccc2c(c1)OCO2)c1ccc2c(c1)OCO2 | – | 17.8 µM (active)
C=CCn1c(=O)c(C(=O)Nc2ncccc2C)c(O)c2ccccc21 | -9.9% (inactive) | –
Cc1cccc(NC(=O)CSc2nnc(NC(=O)CN3CCOCC3)s2)c1 | -34.9% (inactive) | –
CCN(Cc1cc(=O)oc2cc(C)ccc12)c1ccccc1 | -38.6% (inactive) | –

SMILES | activity, negative = inhibition | Potency
O=C(Nc1cccc(C(F)(F)F)c1)c1ccc2c(c1)nnn2C1CCCC1 | – | 12.6 µM (active)
Clc1ccc(OCc2cc(-c3ccccc3)no2)c(Cl)c1 | – | 12.6 µM (active)
CC(=O)N1CCc2c(sc3c2c(=O)n(CCc2ccccc2)c(=O)n3Cc2cccc(C)c2)C1 | -40.4% (inactive) | –
Clc1ccc(OCc2nc(-c3ccccn3)no2)c(Br)c1 | – | 20 µM (active)
NC(=O)c1ccsc1NC(=O)CCS(=O)(=O)c1ccc(F)cc1 | -36.9% (inactive) | –
CCOC(=O)c1cc(C)n(CC2CCC(C(=O)Nc3ccc(C(=O)OC)cc3)CC2)c1C (centres undefined) | -31.3% (inactive) | –
CCCCC(=O)N1CCN(c2nc3c(C)c(C)ccc3s2)CC1 | -31.7% (inactive) | –
COc1ccccc1N/C=C/c1onc(C)c1[N+](=O)[O-] | – | 12.6 µM (active)
Cc1ccc(-c2nc(CS(=O)CC(=O)N3CCN(c4ccc(F)cc4)CC3)c(C)o2)cc1 (centres undefined) | -31.4% (inactive) | –
Cc1ccccc1CN1C2=NCCN2c2ccccc21 | -33.6% (inactive) | –
O=C(NCc1ccc(F)cc1)C(=O)NCC(c1cccs1)S(=O)(=O)c1cccs1 (centres undefined) | -30.9% (inactive) | –
C=CCN1CC[C@]23c4c5ccc(O)c4O[C@H]2/C(=N/NC(=O)c2ccccc2)CC[C@@]3(O)[C@H]1C5 | -28.3% (inactive) | –
Brc1ccc(C2C3=C(Nc4ncnn42)c2ccccc2OC3c2ccncc2)cc1 (centres undefined) | – | 17.8 µM (active)
COC(=O)c1[nH]c2ccc(C)cc2c1NC(=O)CN1CCN(c2ccccc2)CC1 | -25.1% (inactive) | –
Cc1ccccc1Nc1sc(C(=O)c2ccccc2)c(N)c1S(C)(=O)=O | -27.5% (inactive) | –
Cc1cc2ncc(-c3cccs3)nc2cc1C | – | 11.2 µM (active)
Cc1ccc(C(=O)N(CC(=O)Nc2sc(C)c(C)c2C(N)=O)C2CCCC2)cc1 | -39.9% (inactive) | –
CCn1c(=S)sc2c(=O)n(CC(=O)Nc3cccc(Cl)c3)c(C)nc21 | -30.1% (inactive) | –
CC(C)c1ccc(/C=N/Nc2ccc(C(=O)O)cc2)cc1 | -98.8% (inactive) | –
Cc1ncsc1CCC(=O)N1CCCC(c2nc(-c3ccncc3)ncc2-c2ccccc2)C1 (centres undefined) | -30.6% (inactive) | –
CCCCn1c(N)c(N(CCC(C)C)C(=O)c2ccc3c(c2)OCO3)c(=O)[nH]c1=O | -42% (inactive) | –
CC12CN(C(=O)c3ccco3)CC(c3ccccc3)(CN(C(=O)c3ccco3)C1)C2=O | -31% (inactive) | –
CCOc1ccc(-c2nnc3ccc(SC(C)C)nn23)cc1 | -33.5% (inactive) | –
COC(=O)c1nnn(-c2nonc2N)c1CSc1nc2ccccc2s1 | -35.5% (inactive) | –
CCOc1ccc(CNC(=O)CCCn2ccc3cc(S(=O)(=O)N4CCCC4)ccc32)cc1 | -31.1% (inactive) | –

SMILES | activity, negative = inhibition | Potency
COc1cccc(N2C(=O)C3C(C2=O)C3(c2ccccc2)c2ccccc2)c1 (centres undefined) | – | 14.1 µM (active)
Cc1cccc(-n2c(O)c(C=Nc3ccccc3)c3ccccc3c2=O)n1 | -31.3% (inactive) | –
CCOC(=O)c1cc(-c2ccccc2)sc1NC(=O)CCN1C(=O)c2ccccc2C1=O | -32.5% (inactive) | –
C=CCN(c1ccc(C(=O)Nc2cccc(C)c2)cc1)S(C)(=O)=O | -30.9% (inactive) | –
CN(c1ccccc1)S(=O)(=O)c1ccc(C(=O)Nc2ccncc2)cc1 | -22.9% (inactive) | –
COc1cccc(/C=N/Nc2ncnc(N)c2[N+](=O)[O-])c1OC | – | 7.94 µM (active)
COc1ccccc1OCCNC(=O)c1cc(C2CC2)nc2c1cnn2C(C)C | -40% (inactive) | –
COc1ccc(N2CCOCC2)c(NC(=O)c2cc3ccccc3o2)c1 | -30.1% (inactive) | –
N/C(=N\N=C\c1ccc2c(c1)OCO2)c1nonc1N | – | 17.8 µM (active)
Cc1cccc(C)c1NC(=O)c1cc(-c2ccccn2)nc2ccccc12 | -31.1% (inactive) | –
CN(c1ccccc1)S(=O)(=O)c1cccc(C(=O)Nc2cccc(C(=O)NC3CC3)c2)c1 | -47.3% (inactive) | –
Cc1nn(CC(C)C)c(Cl)c1C(=O)N(C)CC(=O)Nc1ccc(Cl)cc1 | -43.7% (inactive) | –
CCOc1ccc(C(=O)N(Cc2cc(OC)c(OC)c(OC)c2)c2ccccn2)cc1 | -32.4% (inactive) | –
Cc1ccc(C(=O)Nc2ccc3c(c2)OCCO3)c(Cl)c1 | – | 11.2 µM (active)
CC1(C)Cc2ccccc2-c2nnc(-c3ccc4ccccc4n3)n21 | -33.4% (inactive) | –
Cc1nc2nc(-c3ccc(Cl)cc3)cn2nc1C | – | 10 µM (active)
Cc1ccc(NC(=O)c2cc3ccccc3oc2=O)cc1S(=O)(=O)N(C)C | -86.8% (inactive) | –
Nc1cccc2c1C(=O)N(CCOc1ccccc1F)C2=O | – | 15.8 µM (active)
CCc1nc2ccc(C(=O)Nc3cc(-c4ccccc4)ccc3OC)cn2c1N(C=O)CCC(C)C | -32.4% (inactive) | –
Cc1ccc(-n2ncc3c(N4CCN(c5ccc(F)cc5)CC4)ncnc32)cc1 | -27.8% (inactive) | –
COc1ccc2oc(C(=O)Nc3nc4ccc(S(C)(=O)=O)cc4s3)c(C)c2c1 | -31.4% (inactive) | –
Cc1cccc(CNc2ncnc3ccc(-c4ccc5c(c4)OCCO5)cc23)c1 | -20.3% (inactive) | –
Cc1ccccc1N1CCN(C2CCCN(C(=O)CCC3(C)CC3)C2)CC1 (centres undefined) | -31.3% (inactive) | –
CN(CC(=O)NCc1ccccc1)CC(=O)Nc1ccc(Cl)c(C(F)(F)F)c1 | -31.1% (inactive) | –
N#Cc1c(/N=C/c2cccs2)sc2c1CCCCC2 | – | 25.1 µM (active)

SMILES | activity, negative = inhibition | Potency
Brc1ccc(OCc2ccccc2)c(CNCc2ccncc2)c1 | – | 20 µM (active)
Cc1cc2oc(C(=O)NC3CCS(=O)(=O)C3)cc(=O)c2cc1C (centres undefined) | -51.9% (inactive) | –
CCOC(=O)c1sc(NC(=O)c2ccc(S(=O)(=O)N3CCCCC3)cc2)nc1-c1ccccc1 | -41.2% (inactive) | –
CCN1C(=O)[C@H]2[C@@H](c3ccc(-c4ccc(Cl)c(Cl)c4)c(OC)c3)N[C@@](C)(C(=O)OC)[C@H]2C1=O | -42.9% (inactive) | –
COc1ccc(NC(=O)c2[nH]c(C)c(C(C)=O)c2C)cc1 | 116% (inactive) | –
CCN1C(=O)CC(C(C)C)N(C2CCCC2)c2nc(Nc3ccc(C(=O)NC4CCN(C)CC4)cc3OC)ncc21 (centres undefined) | -34.5% (inactive) | –
Cn1c(-c2ccccc2)cc2onc(-c3ccccc3)c2c1=O | – | 8.91 µM (active)
O=C(O)c1ccc(N/N=C/c2cc(Br)cs2)cc1 | – | 11.2 µM (active)
Cc1ccc(S(=O)(=O)N(C)C)cc1NC(=O)CSc1nc2ccccc2[nH]1 | -42% (inactive) | –
COc1ccc(CNC(=O)C[C@H]2C[C@H](C(=O)N(C(C)C)C(C)C)[C@@]3(C)c4[nH]c5ccc(Cl)cc5c4CCN3C2=O)cc1OC | -38.9% (inactive) | –
Cc1ccccc1CS(=O)(=O)c1ccc(C(=O)N2CCOCC2)cc1[N+](=O)[O-] | -30.7% (inactive) | –
Nc1ccc(-c2ccc(N)cc2C(F)(F)F)c(C(F)(F)F)c1 | -18.9% (inactive) | –
Cn1c(SCC(=O)NCC2CCCO2)nnc1-c1c[nH]c2ccccc12 (centres undefined) | -16% (inactive) | –
Cc1cc2nc(-c3nnnn3Cc3ccccc3)c(=O)[nH]c2cc1C | -30.4% (inactive) | –
COc1cccc2[nH]c3c(N4CCc5ccccc5C4)ncnc3c12 | -33.4% (inactive) | –
COC(=O)c1ccc(CSc2ncnc3ccccc23)o1 | -30.7% (inactive) | –
O=C1/C(=C\c2ccccc2)C[C@@]2(O)[C@H]3Cc4ccc(O)c5c4[C@@]2(CCN3CC2CC2)[C@H]1O5 | – | 10 µM (active)
CN(C)Cc1n[nH]c(=O)c2ccccc12 | 0.231% (inactive) | –
CCOC(=O)/C=C/C(=O)Nc1ccc(S(=O)(=O)N2CCCCCC2)cc1 | -33.1% (inactive) | –
CN1CCN(S(=O)(=O)c2cccc(C(=O)Nc3ccc(Br)cc3Br)c2)CC1 | -42.5% (inactive) | –
COc1cc(/C=C2\SC(=O)N(c3cccc(Cl)c3)C2=O)cc([N+](=O)[O-])c1O | -35% (inactive) | –
CCc1ccc(-n2c(=O)c3c4c(sc3n(CC(=O)N3CCCCC3CC)c2=O)CCC4)cc1 (centres undefined) | -31.9% (inactive) | –
COc1cc(/C=C(/C#N)c2nc3ccccc3[nH]2)ccc1OCC(=O)Nc1ccccc1C | -31.8% (inactive) | –
CC(C)C(OC(=O)c1cccc(S(=O)(=O)NCC(F)(F)F)c1)C(=O)NC(N)=O (centres undefined) | 104% (inactive) | –
